This is an account of results in PubChem BioAssay (NCI).

Test [1] in a line: NCI Yeast Anticancer Drug Screen. Data for the rad50 strain (AID 155).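 Also: 0% = growth of vehicle-only cultures of the same strain.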 As to conditions: S. cerevisiae rad50 strain growth inhibition, stronger effect = higher value. The method, boiled down:
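Cells are treated with compound, grown, and their growth is then scored against vehicle-only cultures of the same repair-deficient yeast strain.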

Test [2] can be described thus: NCI Yeast Anticancer Drug Screen. Data for the mec2-1 strain (AID 157). To be noted: S. cerevisiae mec2-1 strain, stronger effect = higher value. An outline of the steps:
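Yeast mec2-1 mutant treated with compound. Readout: growth inhibition vs vehicle controls.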

A short description of test [3]: NCI Yeast Anticancer Drug Screen. Data for the sgs1 mgt1 strain (AID 161).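 Also: 0% = growth of cultures given vehicle only.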 As to conditions: S. cerevisiae sgs1 mgt1 strain, stronger effect = higher value. The method, boiled down:
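Genetically altered yeast, compound exposure, growth inhibition relative to vehicle.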

The nature of test [4]: NCI Yeast Anticancer Drug Screen. Data for the cln2 rad14 strain (AID 165).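 Also: 0% = growth equal to vehicle treated cultures.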 To be noted: S. cerevisiae cln2 rad14 strain, stronger effect = higher value. The method, boiled down:
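cln2 rad14 yeast strain; compound exposure; growth inhibition read vs vehicle controls.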

A short description of test [5]: NCI Yeast Anticancer Drug Screen. Data for the bub3 strain (AID 167). As to conditions: S. cerevisiae bub3 mutant strain, stronger effect = higher value. An outline of the steps: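 Part of a panel of yeast mutants defective in DNA damage repair or cell cycle regulation. Each strain is grown with compound, and inhibition is calculated relative to solvent-treated cultures.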

The nature of test [6]: NCI Yeast Anticancer Drug Screen. Data for the mlh1 rad18 strain (AID 175). To be noted: S. cerevisiae mlh1 rad18 strain growth inhibition, stronger effect = higher value. An outline of the steps:
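Yeast w/ defined DNA-repair lesions; compound exposure; growth vs vehicle controls → % inhibition.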

Setting [7] is: at 5.0 µM (retest, dose inferred, filed as 0.5).
[8] abbreviates: at 50.0 µM (retest, dose inferred, filed as 5.0).

About 79,000 compounds went through this panel and 15% of them were active in at least one assay; those are over-represented in the sample as a whole. Values without a mark were called inactive. Calls of active or inactive are those of the source. Rule as the data show it: active = growth inhibition above about 70%; inactive = the rest.

For the molecule `CC(=O)OC1=CC2=CCC3C(CCC4(C)C(C(C)=O)CCC34)C2(C)CC1` (stereo not given), the growth inhibition in test [1] (setting [7]) was -12%; in test [1] (setting [8]), 0%; in test [1] (at 50.0 µM), -5.65%; in test [2] (setting [7]), -6%; in test [2] (setting [8]), 7%; in test [2] (at 50.0 µM), 10.9%. Further, the growth inhibition in test [3] (setting [7]) was -6%; in test [3] (setting [8]) it was 8%; in test [3] (at 50.0 µM), 7.35%; in test [4] (setting [7]), -6%; in test [4] (setting [8]), -13%; in test [4] (at 50.0 µM), 39.8%. Moreover, the growth inhibition in test [5] (setting [7]) was -11%; in test [5] (setting [8]), -14%; in test [5] (at 50.0 µM), -1.15%; in test [6] (setting [7]) it was -4%; in test [6] (setting [8]), -11%; in test [6] (at 50.0 µM), 11.3%.

Consider `c1ccc(Nc2cccc3ccccc23)cc1`, for which the growth inhibition was -4% in test [1] (setting [7]); 95% (active) in test [1] (setting [8]); 94.8% (active) in test [1] (at 50.0 µM); -5% in test [2] (setting [7]); 81% (active) in test [2] (setting [8]); 96.2% (active) in test [2] (at 50.0 µM). The growth inhibition in test [3] (setting [7]) was -3%; in test [3] (setting [8]) it was 62%; in test [3] (at 50.0 µM), 95.8% (active); in test [4] (setting [7]), -1%; in test [4] (setting [8]) it was 32%; in test [4] (at 50.0 µM) it was 95.1% (active). Further, the growth inhibition in test [5] (setting [7]) was 43%; in test [5] (setting [8]) it was 95% (active); in test [5] (at 50.0 µM), 91.5% (active); in test [6] (setting [7]), -1%; in test [6] (setting [8]), 88% (active); in test [6] (at 50.0 µM) it was 95.5% (active).

On to `Cc1ccccc1NC(=S)Nc1ccccc1O`, for which the growth inhibition in test [1] (setting [7]) was -4%; in test [1] (setting [8]), 81% (active); in test [1] (at 50.0 µM) it was 97.2% (active); in test [2] (setting [7]), -2%; in test [2] (setting [8]), 87% (active); in test [2] (at 50.0 µM), 94.4% (active). The growth inhibition in test [3] (setting [7]) is 0%; in test [3] (setting [8]), 82% (active); in test [3] (at 50.0 µM) it was 90.8% (active); in test [4] (setting [7]), -5%; in test [4] (setting [8]), 63%; in test [4] (at 50.0 µM), -27.8%. For the same molecule, the growth inhibition was 20% in test [5] (setting [7]); 98% (active) in test [5] (setting [8]); 98.3% (active) in test [5] (at 50.0 µM); -3% in test [6] (setting [7]); 71% (active) in test [6] (setting [8]); 95.1% (active) in test [6] (at 50.0 µM).

Consider `COc1ccc(CSC(=S)Nc2ccc(Cl)c(C(F)(F)F)c2)cc1`, for which the growth inhibition was 27% in test [1] (setting [7]); 30% in test [1] (setting [8]); 89.7% (active) in test [1] (at 50.0 µM); 15% in test [2] (setting [7]); 16% in test [2] (setting [8]); 90.2% (active) in test [2] (at 50.0 µM). The growth inhibition in test [3] (setting [7]) was 43%; in test [3] (setting [8]), 49%; in test [3] (at 50.0 µM) it was 89% (active); in test [4] (setting [7]) it was 44%; in test [4] (setting [8]), 38%; in test [4] (at 50.0 µM), 88.7% (active). The growth inhibition in test [5] (setting [7]) is 47%; in test [5] (setting [8]), 63%; in test [5] (at 50.0 µM) it was 88.3% (active); in test [6] (setting [7]) it was 17%; in test [6] (setting [8]), 21%; in test [6] (at 50.0 µM), 87.2% (active).

As to `COC(=O)[C@@H]1c2cc3c(c(O)c2[C@@H](OC)C[C@@]1(C)O)C(=O)c1c(O)cc2c(c1C3=O)OC1O[C@@]2(C)[C@H](O)[C@@H](N(C)C)[C@@H]1O`, the growth inhibition is 15% in test [1] (setting [7]); 98% (active) in test [1] (setting [8]); 64.2% in test [1] (at 50.0 µM); 10% in test [2] (setting [7]); 95% (active) in test [2] (setting [8]); 94% (active) in test [2] (at 50.0 µM). Further, the growth inhibition was 9% in test [3] (setting [7]); 98% (active) in test [3] (setting [8]); 94% (active) in test [3] (at 50.0 µM); 4% in test [4] (setting [7]); 97% (active) in test [4] (setting [8]); 87.5% (active) in test [4] (at 50.0 µM). For the same molecule, the growth inhibition in test [5] (setting [7]) was 5%; in test [5] (setting [8]), 97% (active); in test [5] (at 50.0 µM), 92.8% (active); in test [6] (setting [7]), 12%; in test [6] (setting [8]), 97% (active); in test [6] (at 50.0 µM) it was 92.4% (active).

For the molecule `O=C1c2ccc(O)c(O)c2C(=O)c2c(O)ccc(O)c21`, the growth inhibition was 84% (active) in test [1] (setting [7]); 95% (active) in test [1] (setting [8]); 73.2% (active) in test [1] (at 50.0 µM); 74% (active) in test [2] (setting [7]); 95% (active) in test [2] (setting [8]); 55.5% in test [2] (at 50.0 µM). Besides, the growth inhibition in test [3] (setting [7]) was 92% (active); in test [3] (setting [8]), 95% (active); in test [3] (at 50.0 µM) it was 67.6%; in test [4] (setting [7]), 34%; in test [4] (setting [8]), 93% (active); in test [4] (at 50.0 µM), 56%. Further, the growth inhibition in test [5] (setting [7]) was 85% (active); in test [5] (setting [8]) it was 93% (active); in test [5] (at 50.0 µM) it was 72% (active); in test [6] (setting [7]) it was 91% (active); in test [6] (setting [8]), 95% (active); in test [6] (at 50.0 µM), 77.8% (active).

On to `CCCCCCCCNC(=O)C(Cl)Cl`, for which the growth inhibition is 3% in test [1] (setting [7]); 17% in test [1] (setting [8]); -6.1% in test [1] (at 50.0 µM); -27% in test [2] (setting [7]); 11% in test [2] (setting [8]); 2.6% in test [2] (at 50.0 µM). Further, the growth inhibition in test [3] (setting [7]) is 0%; in test [3] (setting [8]), 10%; in test [3] (at 50.0 µM) it was 40%; in test [4] (setting [7]) it was 12%; in test [4] (setting [8]) it was -11%; in test [4] (at 50.0 µM), -10.6%. The growth inhibition in test [5] (setting [7]) was 37%; in test [5] (setting [8]), 84% (active); in test [5] (at 50.0 µM), 70.4% (active); in test [6] (setting [7]) it was 4%; in test [6] (setting [8]), 17%; in test [6] (at 50.0 µM), -3.2%.

For `CCCn1cnc2c(SCc3ccc(Cl)cc3Cl)nc(N)nc21`, the growth inhibition was 12% in test [1] (setting [7]); 14% in test [1] (setting [8]); 97.1% (active) in test [1] (at 50.0 µM); 12% in test [2] (setting [7]); 12% in test [2] (setting [8]); 97.2% (active) in test [2] (at 50.0 µM). For the same molecule, the growth inhibition is 13% in test [3] (setting [7]); 15% in test [3] (setting [8]); 97% (active) in test [3] (at 50.0 µM); 12% in test [4] (setting [7]); -9% in test [4] (setting [8]); 97.2% (active) in test [4] (at 50.0 µM). In addition, the growth inhibition in test [5] (setting [7]) is 13%; in test [5] (setting [8]) it was 16%; in test [5] (at 50.0 µM) it was 97.5% (active); in test [6] (setting [7]) it was 11%; in test [6] (setting [8]) it was 12%; in test [6] (at 50.0 µM), 95.7% (active).

Turning to `COC(=O)C(=O)C(C(=O)C(=O)Nc1ccc(C)cc1C)c1nc2ccccc2[nH]c1=O` (stereo not given), the growth inhibition in test [1] (setting [7]) is 21%; in test [1] (setting [8]), 21%; in test [1] (at 50.0 µM) it was 17%; in test [2] (setting [7]) it was 8%; in test [2] (setting [8]), 8%; in test [2] (at 50.0 µM) it was 20.8%. Besides, the growth inhibition in test [3] (setting [7]) is -2%; in test [3] (setting [8]), -2%; in test [3] (at 50.0 µM), 39.2%; in test [4] (setting [7]), 5%; in test [4] (setting [8]) it was 5%; in test [4] (at 50.0 µM) it was -57.3%. For the same molecule, the growth inhibition in test [5] (setting [7]) is -6%; in test [5] (setting [8]) it was -6%; in test [5] (at 50.0 µM), 34%; in test [6] (setting [7]), 7%; in test [6] (setting [8]), 7%; in test [6] (at 50.0 µM), 49.8%.

For `ClC(Cl)=C1C(=C(Cl)Cl)C(Cl)(Cl)C1(Cl)Cl`, the growth inhibition in test [1] (setting [7]) is 51%; in test [1] (setting [8]), 98% (active); in test [1] (at 50.0 µM), 88.2% (active); in test [2] (setting [7]), 14%; in test [2] (setting [8]), 99% (active); in test [2] (at 50.0 µM), 92.6% (active). Also, the growth inhibition was 70% (active) in test [3] (setting [7]); 99% (active) in test [3] (setting [8]); 92% (active) in test [3] (at 50.0 µM); 55% in test [4] (setting [7]); 97% (active) in test [4] (setting [8]); 92.7% (active) in test [4] (at 50.0 µM). The growth inhibition in test [5] (setting [7]) is 56%; in test [5] (setting [8]), 98% (active); in test [5] (at 50.0 µM) it was 91.2% (active); in test [6] (setting [7]) it was 74% (active); in test [6] (setting [8]), 98% (active); in test [6] (at 50.0 µM), 88.2% (active).
